Peg3 promoter – inhibitors of Peg3 promoter; HeLa PEG-Prom luciferase reporter, luminescence, overnight; hit rate 1.7% among 360,000; AID 588405; inhibition, % at 20 µM;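 active = inhibition of at least 50% at 20 µM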
TWEAK Fn14 block – TWEAK-Fn14 signaling inhibition; TWEAK-stimulated Fn14 reporter cells, luciferase luminescence, 8 h; hit rate 2% among 360,000; inhibition, % at 10 µM; in the data active = inhibition above about 50%
LMP1 NFkB inh – inhibitors of Epstein-Barr LMP1-induced NF-kappaB reporter. hit rate 0.69% among 350,000. LMP1-induced NF-kappaB luciferase reporter cells, luminescence. inhibition, % at 12.5 µM. AID 504558; in the data active = inhibition above about 41%
TROY NFkB inh – TROY signaling inhibition; AID 1347056; hit rate 0.98% among 360,000; Q293 LMP1-TROYcd NF-kB luciferase reporter, 4 h; inhibition, % at 10 µM;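 active = compounds whose plate-normalised and pattern-corrected inhibition of the luciferase reporter signal at the single screening dose is 50% or more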
HIF-2a inh – blocks HIF-2a reporter activity; AID 624352; 786-0 RCC cells HIF-2a reporter, luciferase luminescence, overnight; hit rate 0.72% among 360,000; inhibition, % at 18.8 µM;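 active = inhibition of the luminescence signal of 40% or more relative to plate controls, in a single-dose primary screen at 18.75 µM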
TRPM1 prom inh – inhibitors of MITF-driven TRPM1 promoter in melanoma cells; SK-MEL-5 TRPM1 promoter luciferase, 24 h; inhibition, % at 12.5 µM; hit rate 0.83% among 330,000;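 active = mean inhibition across replicates of 60% or more, whatever share of single replicates reaches that level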
Numbers stand for hits; – = inactive; · = no result shown; ! = not active in a repeat. Shown are actives, neighbours in structure and some others; about 4% of the full set was active somewhere.

SMILES	Peg3 promoter	TWEAK Fn14 block	LMP1 NFkB inh	TROY NFkB inh	HIF-2a inh	TRPM1 prom inh
c1ccc(-c2csc(Nc3ccccn3)n2)cc1	–	53	–	–	–	–
CC(=O)N(C)c1ccc(C=C2C=Cc3ccccc32)cc1	–	79	–	71	–	–
Cc1c(/C=C/C(=O)c2ccccc2)cnn1C	–	–	–	–	–	–
Cc1ccc(S(=O)(=O)N(C(=O)c2ccncc2)c2ccc(OC(=O)c3ccncc3)c3ccccc23)c(C)c1	51	–	–	–	–	–
CN1OC[C@@H]2CN(C(=O)Nc3ccccc3)[C@H](c3ccc(N4CCCCC4)cc3)C[C@@H]21	–	–	·	–	–	·
COc1cccc(-c2cc(NC=O)c3ncc(-c4cc(OC)c(OC)c(OC)c4)n3c2)c1	–	–	·	–	–	·
Cn1cc(CN2CCCC(CO)(Cc3cccc(Cl)c3)C2)cn1 (stereo not drawn)	–	–	–	–	–	–
CCOc1ccc(NC(=O)c2cnsn2)cc1	–	57.5	55.8	–	–	–
ClCc1nnc(-c2cc3c(s2)CCCC3)o1	108	–	–	–	–	–
CCC1CCCCN1C(=O)CCNC(=O)Cn1cnc2ccccc2c1=O (stereo not drawn)	–	–	–	–	–	–
CC1(c2ccc(Cl)cc2)NC(=O)N(CC(=O)N2CCN(C(=O)c3cccs3)CC2)C1=O (stereo not drawn)	–	–	–	–	–	·
COc1ccc([C@H]2CC(=O)C=C(c3ccnc4ccc(Cl)cc34)C2)cc1	–	52	–	–	–	–
Cc1ccc(-c2nn(-c3ccccc3)cc2/C=C/C(=O)O)o1	–	–	–	–	–	–
COc1ccc(CNC(=O)CSc2nnc3c(n2)[nH]c2ccccc23)cc1	–	–	–	–	–	–
Cc1cc(=O)n2nc(N3CCCC(C(=O)NCc4ccccc4Cl)C3)sc2n1 (stereo not drawn)	–	–	–	–	–	–
CC(=NNC(=S)SCc1ccccc1)c1ccccn1	94	–	–	–	–	–
Cn1c(=O)c2c(ncn2CCC(=O)N/N=C/c2ccccc2)n(C)c1=O	–	–	–	–	–	–
C[C@@H]1CN([C@@H](C)CO)C(=O)c2cc(Br)cnc2O[C@@H]1CN(C)S(=O)(=O)c1ccc(F)cc1	–	–	–	–	–	·
COc1ccc(-n2c(C)c(C(C)=O)c3cc(OC(C)=O)ccc32)cc1	–	84	60	52	–	–
COc1ccccc1NS(=O)(=O)c1cccc(C(=O)OCc2nc3ccccc3s2)c1	–	58	–	68	–	–
Cc1ccc(OCC(=O)Nc2ccc(N3CCN(C(=O)c4ccco4)CC3)cc2)cc1C	–	–	–	–	–	–
CN(C(=O)COC(=O)/C=C/c1ccccc1)C1CCS(=O)(=O)C1 (stereo not drawn)	–	–	–	–	–	·
CCN(CC)S(=O)(=O)c1cccc(C(=O)NC(C(=O)NNC(=O)c2ccccc2F)C(C)C)c1 (stereo not drawn)	–	–	–	–	–	·
CCCn1c(SCC(=O)N2CCCc3ccccc32)nc2c1c(=O)n(C)c(=O)n2C	–	–	–	–	–	–
CN(C)CCCN(C(=O)c1ccc2ccccc2c1)c1nc2cc3c(cc2s1)OCO3	–	–	–	–	–	–
SMILES	Peg3 promoter	TWEAK Fn14 block	LMP1 NFkB inh	TROY NFkB inh	HIF-2a inh	TRPM1 prom inh
C#CCN(C[C@@H]1[C@@H](OC(=O)NCc2ccccc2F)[C@@H](OC(=O)NCc2ccccc2F)Cn2c(=O)n(CCCCCC)c(=O)n21)S(=O)(=O)c1ccc(C)cc1	–	–	–	–	–	·
COc1cccc(/C=C2\SC(=S)N(CCCC(=O)Nc3cccc(C(=O)O)c3)C2=O)c1	–	–	–	–	–	·
CC1(C(=O)NCc2cccs2)CCN1CCc1ccccc1 (stereo not drawn)	–	–	·	–	–	·
O=C1c2cc(F)ccc2-n2c1nc1ccccc1c2=O	–	–	–	–	–	98
CCCCCC(=O)NC(=S)NC1C2CC3CC(C2)CC1C3 (stereo not drawn)	–	–	–	–	–	–
Cc1ccc(-c2nnc(SCC(=O)NCCN3C(=O)CSC3=O)n2C)cc1	–	–	–	–	–	–
CCN(Cc1nc2cc(Cl)ccc2c(=O)[nH]1)C(=O)c1cc(C2CC2)nn1-c1ccccc1	–	–	–	–	–	–
CCOC(=O)Cc1ccc(Nc2nc(NCc3ccccc3)nc3ccsc23)cc1	–	93	·	57	–	·
O=C1Nc2ccccc2N(O)N1c1ccc(Cl)cc1	–	–	–	–	–	–
CCN1CCN(c2cc3c(cc2F)c(=O)c(S(=O)(=O)c2ccccc2)cn3C)CC1	–	–	–	–	–	–
COc1ccc(NC(=O)c2cc(C)nc3ccccc23)cc1S(=O)(=O)N1CCOCC1	–	–	–	–	–	–
Cc1ccc(S(=O)(=O)NC(=O)c2cccc(Br)c2)cc1	–	84.5	–	–	–	–
Cc1noc(C)c1NC(=O)N1C[C@H](O)COC[C@H]2O[C@@H](CC(=O)NCC3CCCCC3)CC[C@@H]21	·	·	·	·	–	·
Cc1ccccc1OCC(=O)NNC(=O)C1CCN(c2ncnc3sc(C)c(C)c23)CC1	–	–	–	53	–	–
Cc1ccc(C(=O)NNC(=O)CSc2nnc3c(n2)[nH]c2ccc(F)cc23)cc1	55	–	–	–	–	–
COc1ccccc1N(Cc1ccccc1)S(=O)(=O)c1cccc(C(=O)NC2CC(C)(C)NC(C)(C)C2)c1	87.4	–	–	–	–	–
Cc1cccc(C)c1-n1nnnc1C1(C)CCC(=O)N1C1CC1 (stereo not drawn)	·	–	·	–	–	·
CCOc1ccccc1OCCCC(=O)N1CCN(S(=O)(=O)c2ccc(Cl)cc2)CC1	–	–	70	–	–	–
O=C(CSCc1ccc(Cl)cc1)Nc1ccc(-c2nnc(-c3ccccc3)o2)cc1	51	–	–	–	–	–
O=C(Cc1cccs1)Nc1cccc(-c2nnc(-c3ccco3)o2)c1	–	–	–	–	–	–
O=C(COc1ccc(Br)cc1Cl)NC(=S)N1CCc2ccccc21	–	–	–	–	–	–
CNC(=O)c1ccsc1NC(=O)c1ccc(S(=O)(=O)N2CCCc3ccccc32)cc1	54.6	76.2	–	–	–	·
COc1ccc2c(c1)CC/C(=C\c1ccc(OC)c(Cn3nc(C)cc3C)c1)C2=O	–	–	–	–	–	–
COc1cccc(CNC(=O)c2cc3c(C)nc4ccccc4c3o2)c1	–	52.3	–	–	–	·
Cc1ccc2oc(-c3cccc(NC(=O)C4CCCO4)c3)nc2c1 (stereo not drawn)	–	–	–	–	–	–
CCCC/C=C1/CCC(CN(C)C)C1=O (stereo not drawn)	98	–	–	–	–	75
CC1=CC(=O)C(C(C)=Nc2ccccc2[N+](=O)[O-])C(=O)O1 (stereo not drawn)	–	–	–	–	–	–
c1ccc(C2=NNC(=NC3CC3)SC2)cc1	–	63	48	–	–	–
Cn1c(=O)c2c(ncn2CCC(=O)N/N=C/c2cccnc2)n(C)c1=O	–	84	–	–	–	–
CC(/C=N/NC(=O)c1cc(-c2cccnc2)nc2c1c(C)nn2-c1ccccc1)=C\c1ccccc1	51.5	–	–	–	–	–
